Screens from PubChem.
The sample as a whole holds a higher share of hits than the screen did.
ST2 inh = inhibitors of human ST2 (IL1RL1) binding to IL-33, primary screen, biochemical, AlphaLISA. Interleukin-1 receptor-like 1 (Homo sapiens), Q01638. AlphaLISA ST2-Fc/biotin-IL-33 interaction, 1 h. inhibition, % for hits at 17 µM. 78,000 tested, 2.3% active; in the data active = inhibition above about 30%
Target sequence (Q01638 whole entry, looked up): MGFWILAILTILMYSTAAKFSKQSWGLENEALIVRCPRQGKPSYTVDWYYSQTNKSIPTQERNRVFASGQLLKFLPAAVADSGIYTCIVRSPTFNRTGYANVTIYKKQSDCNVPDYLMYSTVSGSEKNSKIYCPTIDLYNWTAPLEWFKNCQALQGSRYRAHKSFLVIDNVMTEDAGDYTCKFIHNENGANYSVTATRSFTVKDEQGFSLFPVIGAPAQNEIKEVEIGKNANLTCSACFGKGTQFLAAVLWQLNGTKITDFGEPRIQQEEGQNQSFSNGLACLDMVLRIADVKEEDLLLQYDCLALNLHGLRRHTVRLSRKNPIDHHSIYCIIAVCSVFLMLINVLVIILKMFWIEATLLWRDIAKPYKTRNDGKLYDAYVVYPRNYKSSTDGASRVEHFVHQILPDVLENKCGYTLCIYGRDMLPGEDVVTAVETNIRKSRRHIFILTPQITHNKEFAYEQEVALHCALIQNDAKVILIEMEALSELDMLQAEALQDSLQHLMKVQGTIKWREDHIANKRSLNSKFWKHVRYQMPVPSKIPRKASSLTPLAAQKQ
* hit, by the source's call; i = inactive; ! = not active in a repeat.

SMILES | ST2 inh
COCCCC1CCN(C(=O)CC2C(=O)NCCN2Cc2ccccc2)CC1 (stereo not given) | i
CN(C)c1ccc(/C=C/c2c([N+](=O)[O-])c(=O)n(C)c(=O)n2C)cc1 | i
CN(C)c1ccc(Nc2cccc3nccnc23)cc1 | 84.0%*
O=c1ccc(=O)n(CCNC2CCN(Cc3ccccc3)CC2)[nH]1 | i
O=C(Cc1ccccc1)Nc1ccc(S(=O)(=O)N2CCCC2)cc1 | i
Cc1cc(C)n(CCCNC(=O)c2nc3ccccc3[nH]c2=O)n1 | i
O=[N+]([O-])C1=Cc2cc(Br)cc(Br)c2OC1c1ccc2c(c1)OCO2 (stereo not given) | 60.0%*
CCc1ccccc1NC(=O)CSc1nc2ccccc2c(=O)n1CCc1ccccc1 | i
COc1cc(CN2CCN(c3ccccc3OC)CC2)c([N+](=O)[O-])cc1OC | i
Cn1c(=O)cc(SCC(=O)Nc2ccc(F)cc2)c2ccccc21 | i
Cc1cc(C)nc(SCc2ccc(C(=O)N3CCCC3c3ccccn3)o2)n1 (stereo not given) | i
Cc1ccc(CSC2=NCCN2C(=O)c2ccc3c(c2)OCO3)cc1 | i
CN1C(=O)N(Cc2ccccc2)C2(CCN(Cc3ccc(N(C)c4ccccc4)cc3)CC2)C1=O | i
O=C(Nc1nc(-c2ccccn2)cs1)c1ccc(S(=O)(=O)N2CCOCC2)cc1 | i
CCCOc1ccc(C(=O)N2CCOCC2)cc1OC | i
CS(=O)(=O)c1ccc(S(=O)(=O)C(F)(F)F)cc1 | i
Cc1ccc(N=Cc2ccc(Br)c([N+](=O)[O-])c2)c(O)c1 | i
CN1C(=O)C(=Cc2cn(CCOc3ccc4c(c3)OCO4)c3ccccc23)C(=O)N(C)C1=O | i
O=C(O)c1cccc(N2C(=O)c3ccc(Oc4ccccc4)cc3C2=O)c1 | i
Cc1c(Cl)cccc1N1C(=O)C2CC=CC(C)C2C1=O (stereo not given) | i
COC(=O)[C@@H]1C[C@@H](N(C)C)CN1S(=O)(=O)c1cc(C)sc1C | i
O=C(C(c1cccnc1)N1CCOCC1)N1C[C@@H]2C3CCC(CC3)[C@@H]2C1 (stereo not given in full) | i
NC(=O)CC(NC(=O)c1ccco1)C(=O)O (stereo not given) | i
O=C(O)c1ccc(NCc2cccs2)cc1 | i
O=C(Nc1ccc(Cl)cc1)c1ccc(I)cc1 | i
SMILES | ST2 inh
CS(=O)(=O)Nc1ccc(Cl)cc1C(=O)c1ccccc1 | i
N#Cc1c2c(c(NCCCO)n3c1nc1ccccc13)CCC2 | 31.0%*
Cn1c(CN2C[C@H](O)C[C@H]2c2nc(-c3ccccc3)no2)nc2ccccc21 | i
COc1ccc2cc3cc(C(=O)Nc4ccccc4F)sc3nc2c1 | 41.0%*
COc1ccc(N2C(=O)C(O)=CC2(OC)c2ccccc2)cc1 (stereo not given) | 45.0%*
O=S(=O)(c1ccccc1)N1N=C(c2ccccc2)CC1c1ccc(Cl)cc1 (stereo not given) | i
O=c1oc2ccccc2cc1C1=Nn2c(nnc2-c2cccc(F)c2)SC1 | i
CCOc1ccc(NC(=O)Cc2ccccc2)cc1 | i
O=C1c2ccccc2NC(c2ccc(Br)cc2)N1Cc1ccccc1 (stereo not given) | i
CC(CNC(=O)c1cn(C2CCCCCC2)nn1)Oc1cccnc1 (stereo not given) | i
Cc1cc2nc(COc3ccc(Cl)cc3NC(=O)c3cccc(F)c3)cc(=O)n2o1 | i
COc1ccc(CC(=O)Nc2ccc(I)cc2)cc1 | i
CNc1ncc(CN(C)Cc2cc3n(n2)CCNC3)cn1 | i
COc1ccc(CCNC(C)=O)cc1 | i
COc1cc(Nc2nc3nonc3nc2N2CCCCC2C)c(OC)cc1Cl (stereo not given) | i
CN1CCC(C)(CNC(=O)CCc2nc3ccccc3[nH]c2=O)C1 (stereo not given) | i
Cc1ccc(S(=O)(=O)N2CCN(c3nc(C)cc(N4CCCC4)n3)CC2)c(C)c1 | i
COc1ccc(C2=NN(S(=O)(=O)c3ccccc3)C(c3ccc(C)cc3)C2)cc1OC (stereo not given) | i
CCOc1ccc(OCC)c(NC(C)=O)c1 | i
COc1ccc(N2C(=O)C3C4C=CC(C4)C3C2=O)cc1OC (stereo not given) | i
COc1ccc2cc3cc(C(=O)NC4CCCCC4)sc3nc2c1 | i
Cc1ccccc1C1=N/C(=C\c2ccc(N(C)C)cc2)C(=O)O1 | 40.0%*
Cc1cc(C)cc(CCC(=O)N(Cc2ccncc2)C2CCN(C)CC2)c1 | i
O=C1OC(c2ccc(Cl)cc2Cl)=N/C1=C\c1ccccc1 | i
COc1ccc(N2CCN(Cc3nc4c(c(=O)[nH]c(=O)n4C)n3Cc3ccc(F)cc3)CC2)cc1 | i
SMILES | ST2 inh
Cn1c(=O)c2ncn(CC(=O)Nc3ccc4oc(-c5ccccc5F)nc4c3)c2n(C)c1=O | i
CN1C(=O)C(O)(CC(=O)c2ccc3c(c2)Cc2ccccc2-3)c2ccccc21 (stereo not given) | i
O=C(NC[C@H]1O[C@@H](CO)[C@@H](O)[C@H]1N1CCN(c2cccc(C(F)(F)F)c2)CC1)c1cccs1 | i
CCOc1ccc(/C=C2\N=C(c3cccc(I)c3)OC2=O)cc1 | i
COc1ccc(C2SCCN2S(=O)(=O)c2ccc(Br)cc2)cc1[N+](=O)[O-] (stereo not given) | i
COc1ccc(CNC(=O)[C@@H]2Cc3nc[nH]c3CN2Cc2ccc(OC)c3ccccc23)cc1 | i
Cc1ccc(C2=N/C(=C\c3ccc([N+](=O)[O-])cc3)C(=O)O2)cc1[N+](=O)[O-] | i
Cc1cccn2c(=O)c3cc(C(=O)NCC4CCCO4)c(=N)n(CCCn4ccnc4)c3nc12 (stereo not given) | i
COC(=O)c1cccc(NC(=S)N[C@H]2CO[C@H]3[C@@H]2OC[C@H]3OC(=O)Nc2ccc(C(C)C)cc2)c1 | 68.0%*
CC(C)C[C@@H](NC(=O)C1=C[C@@H](NC(=O)Cc2cccs2)[C@@H](O)[C@H](O)C1)C(N)=O | i
O=C(NC1CCCC1)c1ccc(CS(=O)(=O)c2ccccc2)o1 | i
Cc1ccc(C(=O)Nc2ccc(N3CCCC3)cc2)cc1Cl | 53.0%*
COc1ccc(CCNc2oc(COc3ccc(OC)cc3)nc2C#N)cc1 | 36.0%*
COc1ccc(NC(=O)CN2CCN(Cc3ccc4c(c3)OCO4)CC2)cc1 | i
COc1ccc(NC(=O)Cc2ccc(Br)cc2)cc1 | i
COc1ccc(C2NC(=O)c3cnn(-c4ccccc4)c3N2)cc1COc1ccccc1C (stereo not given) | i
Cc1ccc(N2C(=O)c3cccc4cccc(c34)C2=O)c(C)c1 | i
CCCOc1cccc(C(=O)Nc2ccccc2Cl)c1 | i
COc1ccc(CCNc2oc(COc3ccccc3C)nc2C#N)cc1 | 38.0%*
CN(C)c1ccc(/C=C2\N=C(c3ccccc3)OC2=O)cc1Br | 41.0%*
Oc1oc(-c2ccc(Br)cc2)nc1C=Nc1ccc(Cl)cn1 | 42.0%*
Cc1cccc(C2=N/C(=C\c3cccc(C(F)(F)F)c3)C(=O)O2)c1 | 32.0%*
Fc1ccc(Nc2cccc3nccnc23)cc1 | 49.0%*
COc1ccc(N(C)C)cc1 | 32.0%*
Cc1ccc(NC(=O)Cn2c(-c3ccc4c(c3)OCO4)cn(-c3ccccc3)c2=O)cc1 | 31.0%*
SMILES | ST2 inh
CCN(c1ccccc1)S(=O)(=O)c1cc(OC)ccc1OC | i
CN(c1ncccc1C(=O)N1CCOC2(CNCCOC2)C1)C1CCCCC1 (stereo not given) | i
CC(C)CN(CC(C)C)S(=O)(=O)c1cccs1 | i
CCc1cc2c(=O)c(-c3csc(-c4ccccc4)n3)coc2cc1OC | i
COc1c(Cl)cc(Cl)cc1/C=C1\N=C(c2ccccc2)OC1=O | i
COc1ccc(N2CCN(C(=O)c3ccc4nc5cc(Cl)ccc5c(=O)n4c3)CC2)cc1 | i
